This note sets out measurements from the supplement of paper PMC6522484.

The subject of test [1] is DLD1. As to the kind of experiment: cell viability (CellTiter-Glo) relative to plate median (fraction of plate median); higher = more viable cells. The settings on record: 5 µM; treatment time 24 h; reporter: 7TFP. A digest of the protocol: (§1)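 Values are well luminescence normalised to the plate median, from either a firefly luciferase or a CellTiterGlo readout on parallel plates. The cells, colorectal cancer lines stably transduced with lentiviral 7TFP or TCF4/Wnt firefly luciferase reporters, were treated with library compounds at a final 5 µM for 24 h. The mean of two independent replicates is listed.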

In the next test the test system is HCT116. The test is described as above. The settings on record: 5 µM; treatment time 24 h; reporter: TCF4/Wnt. Put shortly: as §1
Test [2] has as its system SW480. The test is described as above. The settings on record: 5 µM; treatment time 24 h; reporter: 7TFP. Put shortly:
as §1

For test [3], the system named is DLD1. The test is described as follows: TCF/Wnt firefly luciferase reporter signal relative to plate median (fraction of plate median); higher = higher Wnt reporter signal. The settings on record: 5 µM; treatment time 24 h; reporter: 7TFP. A digest of the protocol: as §1
The test system of test [4] is SW480. The test is described as above. The settings on record: 5 µM; treatment time 24 h; reporter: 7TFP. A digest of the protocol:
as §1

± gives the standard deviation of the averaged measurements.

Take `O=C(/C=C/c1ccccc1)c1ccc(O[C@@H]2O[C@H](CO)[C@@H](O)[C@H](O)[C@H]2O)cc1O`: the cell viability came to 0.947 ± 0.022 in the test on DLD1 [1], 0.83 ± 0.04 in the test with HCT116 and 0.978 ± 0.018 in the test with SW480 [2]. The “TCF/Wnt firefly luciferase reporter signal” value came out at 1.02 ± 0.036 in the test on DLD1 [3] and 1.13 ± 0.057 in the test on SW480 [4].
For `O=C(O)c1cc(=O)c2c(OCC(O)COc3cccc4oc(C(=O)O)cc(=O)c34)cccc2o1`, in that order: 1.04 ± 0.06, 0.9275 ± 0.0021, 1.09 ± 0.13, 0.902 ± 0.036 and 1.01 ± 0.081.
Turning to `CCCCN1CCCCC1C(=O)Nc1c(C)cccc1C` (stereo not given), the cell viability with DLD1 [1] was 1.02 ± 0.055; in the test on HCT116, 0.949 ± 0.071; with SW480 [2], 1.06 ± 0.042. The figures for the “TCF/Wnt firefly luciferase reporter signal” value with DLD1 [3] and in the test on SW480 [4] were 0.901 ± 0.081 and 0.887 ± 0.047, respectively.
`COc1ccc(-c2cc(=O)c3ccccc3o2)cc1`: the cell viability in the test with DLD1 [1] is 1 ± 0.066; in the test on HCT116 it was 0.983 ± 0.11; with SW480 [2], 1.03. The entries for the “TCF/Wnt firefly luciferase reporter signal” value with DLD1 [3] and in the test with SW480 [4] were 1.28 ± 0.12 and 1.13 ± 0.18, respectively.
With `O=C(O)c1c2ccccc2cc2ccccc12`, the cell viability with DLD1 [1] amounted to 0.959 ± 0.043; in the test with HCT116, 1.02 ± 0.13; in the test on SW480 [2] it was 1.01 ± 0.052. In addition, the entries for the “TCF/Wnt firefly luciferase reporter signal” value with DLD1 [3] and in the test on SW480 [4] were 0.934 ± 0.064 and 0.872 ± 0.073, respectively.
With `C/C=C(\CO)C(=O)O[C@H]1[C@H](O)[C@@H](C(=O)OC)O[C@@H]2C[C@H]3O[C@@H](n4cnc5c(N)ncnc54)[C@H](OC)[C@H]3O[C@]21O` [Herbicidin A], the cell viability in the test on DLD1 [1] was found to be 1.06 ± 0.014; with HCT116 it was 0.843 ± 0.045; with SW480 [2], 0.982 ± 0.054. In addition, the “TCF/Wnt firefly luciferase reporter signal” value turned out to be 0.933 ± 0.095 in the test on DLD1 [3] and 0.898 ± 0.064 with SW480 [4].
For the compound `CCNC(=O)CC[C@H](N)C(=O)O`, the cell viability in the test on DLD1 [1] came out at 1.01 ± 0.021; with HCT116, 1.03 ± 0.06; with SW480 [2], 0.998 ± 0.018. Moreover, the results for the “TCF/Wnt firefly luciferase reporter signal” value with DLD1 [3] and with SW480 [4] were 1.13 ± 0.11 and 1.05 ± 0.014, respectively.
The corresponding values for `Nc1ncnc2c1ncn2[C@H]1C[C@H](O)[C@@H](CO)O1` are 1.07 ± 0.064, 1.06 ± 0.021, 1.01 ± 0.044, 1.05 ± 0.014 and 1.09 ± 0.064.
For `O=C(Nc1ccc(C(=O)O)c(O)c1)c1ccccc1`, in that order: 1.065 ± 0.0071, 0.924 ± 0.011, 1.01 ± 0.032, 0.83 ± 0.016 and 1.07 ± 0.05.
`COc1c2ccoc2cc2oc(=O)ccc12`: the results for the cell viability in the test with DLD1 [1], with HCT116 and in the test with SW480 [2] were 1.02 ± 0.046, 0.946 ± 0.018 and 0.978 ± 0.015, respectively. Also, the “TCF/Wnt firefly luciferase reporter signal” value in the test on DLD1 [3] is 0.984 ± 0.093; with SW480 [4], 1.01 ± 0.028.
`CCOC(=O)[N-]c1c[n+](N2CCOCC2)no1`: the cell viability in the test on DLD1 [1] is 1.065 ± 0.0071; in the test on HCT116, 1.01 ± 0.089; in the test on SW480 [2] it was 1.02 ± 0.035. Further, the “TCF/Wnt firefly luciferase reporter signal” value turned out to be 0.984 ± 0.037 in the test on DLD1 [3] and 1.11 ± 0.078 in the test with SW480 [4].
The corresponding values for `C[C@]12C=CC(=O)C=C1CC[C@@H]1[C@@H]2[C@@H](O)C[C@@]2(C)[C@H]1CC[C@]2(O)C(=O)COC(=O)CCC(=O)O` are 1.02 ± 0.028, 1.01 ± 0.092, 1.03 ± 0.014, 1.075 ± 0.0071 and 0.969 ± 0.072.
`CC1(C)CCC[C@]2(C)[C@@H]3[C@H]1[C@@H](O)[C@@]2(C)C[C@H]3O`: the cell viability with DLD1 [1] came to 1.005 ± 0.0071; in the test on HCT116 it was 0.991 ± 0.11; in the test with SW480 [2], 1.12 ± 0.014. The figures for the “TCF/Wnt firefly luciferase reporter signal” value in the test on DLD1 [3] and with SW480 [4] were 0.981 ± 0.023 and 1.13 ± 0.014, respectively.
In the case of `O=C(OC[C@H]1O[C@@H](OC(=O)c2cc(O)c(O)c(OC(=O)c3cc(O)c(O)c(O)c3)c2)[C@H](OC(=O)c2cc(O)c(O)c(OC(=O)c3cc(O)c(O)c(O)c3)c2)[C@@H](OC(=O)c2cc(O)c(O)c(OC(=O)c3cc(O)c(O)c(O)c3)c2)[C@@H]1OC(=O)c1cc(O)c(O)c(OC(=O)c2cc(O)c(O)c(O)c2)c1)c1cc(O)c(O)c(OC(=O)c2cc(O)c(O)c(O)c2)c1`, the figures for the cell viability in the test on DLD1 [1], in the test on HCT116 and in the test with SW480 [2] were 1.025 ± 0.0071, 0.915 ± 0.04 and 1 ± 0.05, respectively. For the same compound, the “TCF/Wnt firefly luciferase reporter signal” value was found to be 0.794 ± 0.055 with DLD1 [3] and 0.913 ± 0.047 with SW480 [4].
